Screens deposited in PubChem BioAssay by The Scripps Research Institute Molecular Screening Center.
An excerpt weighted towards active compounds, which were near 2.6% of everything screened.
Fam108B counter = blocks mouse Fam108B hydrolase in RBBP9 counter-screen. recombinant Fam108B, FP-Rh probe fluorescence polarization. inhibition, % at 9.51 µM. hit rate 0.33% among 300,000. AID 1947;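 active means inhibition above the screen mean inhibition plus 3 SD, computed separately per campaign, cut at about 18% in these data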;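 further: inhibitors lower polarization as less probe binds the enzyme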
SIAE primary = human SIAE inhibition, primary screen; SIAE FP-Rh probe binding, fluorescence polarization; Q9HAT2; hit rate 0.69% among 370,000; inhibition, % at 9.66 µM;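 active means inhibition above a cutoff: mean of compounds within the control limits plus 3 SD of those, cut at about 17% in these data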;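 further: 0% = plate median of compound wells and 100% = probe without SIAE protein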
PME-1 primary = PME-1 (human) inhibition; inhibition, % at 5.9 µM; hit rate 0.53% among 320,000; recombinant PME-1, FP-Rh probe fluorescence polarization;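 active means inhibition above the campaign mean of all compounds plus 3 SD, cut at about 26% in these data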;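 further: competitive labeling of PME-1 active site by serine hydrolase directed probe; 0% = PME-1 with DMSO and 100% = wells lacking PME-1 enzyme; inhibitors block probe labeling so polarization falls and inhibition rises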
Target sequence (Q9Y570 whole entry, looked up): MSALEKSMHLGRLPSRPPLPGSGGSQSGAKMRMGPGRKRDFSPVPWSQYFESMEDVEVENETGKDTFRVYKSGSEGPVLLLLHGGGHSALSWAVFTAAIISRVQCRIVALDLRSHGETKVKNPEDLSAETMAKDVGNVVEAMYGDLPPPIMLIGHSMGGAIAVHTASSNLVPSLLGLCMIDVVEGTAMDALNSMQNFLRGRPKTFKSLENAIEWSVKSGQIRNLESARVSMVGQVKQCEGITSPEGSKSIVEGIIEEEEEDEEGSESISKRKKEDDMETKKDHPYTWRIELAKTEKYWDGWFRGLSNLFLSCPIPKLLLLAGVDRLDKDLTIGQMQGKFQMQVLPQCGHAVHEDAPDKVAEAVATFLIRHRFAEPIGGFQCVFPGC
PRMT1 inh = inhibitors of human PRMT1. recombinant PRMT1, activity-based probe fluorescence polarization. inhibition, % at 2.79 µM. Q99873. hit rate 1.3% among 370,000;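 active means inhibition above about 21% made by adding two undisclosed values, limit read from the data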
PAD4 inh = inhibitors of human PAD4. Q9UM07. recombinant PAD4, RCA probe fluorescence polarization. inhibition, % at 6.36 µM. hit rate 0.41% among 330,000. AID 485272;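 active means percent inhibition above a cutoff equal to the mean of all tested compounds plus 3 SD, cut at about 15% in these data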;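 further: 0% = PAD4 with RCA probe and DMSO and 100% = probe without PAD4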
TCR-CD3 inh = blocks the human TCR-CD3 interaction. hit rate 0.37% among 360,000. inhibition, % at 9.4 µM. AID 651800. TAMRA-labeled TCR probe fluorescence, biochemical; in the data active means inhibition above about 19%;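 further: recombinant mutant TCR 2C K166C tagged with TAMRA read by polarization; 0% = receptor in buffer alone and 100% = receptor with positive control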
* hit, by the source's call; · = not tested or not shown.

SMILES	Fam108B counter	SIAE primary	PME-1 primary	PRMT1 inh	PAD4 inh	TCR-CD3 inh
C=CCN(CC#Cc1ccc(C(F)(F)F)cc1)CC=C	·	6	·	-4	·	·
O=C(O)C1(Nc2ccc([N+](=O)[O-])cc2[N+](=O)[O-])CCCC1	·	0	·	23*	·	6
Cc1cc(C(=O)CSc2nc(N)cc(N)n2)c(C)n1-c1cccc(C(F)(F)F)c1	-1	3	29*	4	-14	0
CN1CCN(c2cc(N3CCN(C(=O)c4ccco4)CC3)c3c4c(onc24)-c2ccccc2C3=O)CC1	7	·	11	·	-4	·
Cn1c(NCCN2CCCCC2)cc(=O)n(C)c1=O	-4	-7	-3	24*	1	3
CCC1CCCCN1C(=S)NC(=O)c1cccs1 (stereo not given)	·	-3	·	1	·	6
NC(=O)Cn1c(=O)n(Cc2ccco2)c(=O)c2c3c(sc21)CCCCC3	9	-2	1	21*	3	12
CSC1=NCCN1C(=O)Cc1ccc(Cl)cc1	1	3	-1	2	3	-9
CCOC(=O)CNC(=O)N(C)[C@H]1C[C@H]2c3[nH]c4c(-c5cccc(C)c5)cccc4c3CCN2C(=O)[C@H]1[C@H](C)O	·	2	·	1	·	·
CC(C(=O)Nc1ccc(C(=O)O)c(O)c1)N1C(=O)/C(=C\c2ccco2)SC1=S (stereo not given)	19*	·	-31	·	11	·
Cc1nc2cc(C(=O)O)ccc2s1	-1	4	4	21*	1	-2
Oc1ccc(C2CNCc3sccc32)cc1O (stereo not given)	1	12	0	46*	4	-2
CCOc1ccc(NC(=O)c2sc3nc(N4CCOCC4)c4c(c3c2N)CCCC4)cc1	5	9	6	17	-1	14
CCCCOc1ccccc1NC(=O)C=C(C)C	5	-9	10	-4	-2	5
COC(=O)[C@]12C[C@H](CC(=O)NCc3ccc(OC)c(OC)c3)C(=O)N(Cc3ccco3)C1=C[C@H](COCc1ccccc1)O[C@@H]2C	·	-11	·	4	·	·
O=C(O)c1ccc2c(c1)C(=O)/C(=C/c1ccccc1)C2=O	15	-7	-4	25*	3	5
O=C(CCCc1c[nH]c2ccccc12)N1CCN(c2ccc(N3CCOCC3)nn2)CC1	2	19*	7	-4	5	6
COc1cc(/C=C2\C(=O)N(c3ccccc3)N=C2C)ccc1Oc1ccc([N+](=O)[O-])cc1[N+](=O)[O-]	10	7	10	0	44*	1
COC(=O)[C@]12C[C@H](CC(=O)N3CCCCC3)C(=O)N(Cc3cccc4ccccc34)C1=C[C@H](COCc1ccccc1)O[C@@H]2C	·	2	·	2	·	·
O=C1NN(c2ccc(F)c(Cl)c2)C(=O)/C1=C\c1cccc(OC(=O)c2cccs2)c1	17	-1	1	24*	-1	5
Cc1ccc(-c2c(C(=O)Nc3ccccc3C)c(C)[nH]c(=S)c2C#N)o1	4	-12	0	34*	-20	-9
O=c1[nH]c(C2CCN(S(=O)(=O)c3ccc(C(F)(F)F)cc3)CC2)nc2c1nnn2Cc1ccc(F)cc1	-3	-7	68*	-3	6	4
COc1ccccc1NC(=O)C(Cc1ccc(Cl)cc1)c1nn[nH]n1 (stereo not given)	2	9	1	1	2	1
c1ccc(Nc2ccc(NCCc3c[nH]c4ccccc34)cc2)cc1	·	13	·	13	·	-10
CC(COc1cccc([N+](=O)[O-])c1)CN1CCC(C(O)(c2ccccc2)c2ccccc2)CC1 (stereo not given)	·	-1	·	3	·	·
SMILES	Fam108B counter	SIAE primary	PME-1 primary	PRMT1 inh	PAD4 inh	TCR-CD3 inh
Cc1nc(N)sc1-c1csc(Nc2ccccn2)n1	·	2	·	23*	·	-4
COc1ccc(/C=C/S(=O)(=O)NCc2ccccc2)c(CNC(=O)OC(C)(C)C)c1	·	-3	·	-1	·	·
COC(=O)C1CN(C2CCCC2)CCS(=O)(=O)N1Cc1ccc(C(F)(F)F)cc1 (stereo not given)	·	3	·	-2	·	·
C[C@H](O)[C@@H]1CN2CCc3c([nH]c4cccc(-c5ccccc5)c34)[C@@H]2C[C@@H]1N(C)C(=O)C1CCCCC1	·	2	·	-1	·	·
O=c1cc(-c2c(F)c(F)c(F)c(F)c2F)oc2c(F)c(F)c(F)c(F)c12	-20	·	-59	·	46*	·
CN(C)c1ccc(C=Cc2ccnc3c(O)cccc23)cc1	·	23*	·	-2	·	-7
Cc1ccccc1-n1c(SCc2c(C)noc2C)nnc1-c1ccncc1	-2	9	-3	-3	-4	0
Nc1nc(N)c2cc(Sc3ccc4ccccc4c3)ccc2n1	11	29*	11	1	-7	-7
N#Cc1ccc(OCC(=O)NC2=NCCS2)cc1	-2	3	4	27*	0	2
C=CCN1[C@@H](Cc2ccccc2)COc2cc(F)ccc2S1(=O)=O	·	2	·	2	·	·
COc1ccc2cc3c(N)c(C(=O)NCc4ccco4)sc3nc2c1	5	3	35*	6	-2	12
CCCCN(CC)CCCNC(=O)c1cn(C)c2ccc(S(=O)(=O)N(C)C3CCCCC3)cc2c1=O	4	-2	40*	-6	-4	5
COC(=O)C1CN(Cc2ccc(Cl)cc2)CCS(=O)(=O)N1Cc1cn(Cc2ccc(F)cc2)nn1 (stereo not given)	·	2	·	-2	·	·
COc1ccc(/C=N/NC(=O)c2nn(-c3ccccc3)c(=O)c3c(N)scc23)cc1	10	11	16	22*	11	7
COc1cc(C2C(C#N)=C(N)Oc3c2c(-c2ccccc2)nn3-c2ccccc2)cc(OC)c1OC (stereo not given)	-3	23*	5	0	12	4
COc1cccc(/C=N/N2CCN(c3ccc(Cl)cc3)CC2)c1OC	-9	9	-6	-5	-5	1
COc1ccc(C)cc1NC(=S)NNC(=O)c1ccccc1Cl	2	2	-1	-5	-5	3
Cc1ccc(-c2nc3ccccc3nc2NN)cc1	-1	-2	-5	22*	-3	-6
Cc1ccc(C)c(SCC(=O)Nc2oc(C)c3c(C)n[nH]c(=O)c23)c1	1	3	2	22*	3	-4
CSc1ccc(/C=N/n2c(COc3ccccc3)n[nH]c2=S)cc1	1	-1	3	22*	1	-4
O=C(O)c1ccc(NC2=C/C(=N/S(=O)(=O)c3cccs3)c3ccccc3C2=O)cc1	·	3	·	1	·	6
C(=N\C(/N=C/c1ccco1)c1ccco1)/c1ccco1	4	5	5	12	-1	2
CN(C)Cc1cn(-c2cccc(-c3noc4c3C(=O)N(CC(=O)N3CCOCC3)CC4)c2)nn1	·	-10	·	-1	·	·
Cc1cc(NC(=O)c2ccc(Cl)cc2)c(C)cc1O	-1	4	-3	-5	0	9
CCC(C)Nc1nc(N)c([N+](=O)[O-])c(Nc2cc(OC)ccc2OC)n1 (stereo not given)	5	-6	28*	-2	0	-10
O=C(CN1C(=O)S/C(=C\c2ccc(Cl)cc2)C1=O)NNC(=O)c1ccccc1O	-1	10	-2	8	6	33*
O=C(Nn1c(O)c(C=C2N=c3ccccc3=N2)sc1=S)c1ccc(Cl)cc1	10	5	5	11	-10	-1
